Measured values reported in PubChem BioAssay (NCATS).
Records with an inconclusive call do not appear. Active and inactive are the calls of the source. Calls follow the shape of the dose curve; as a rule, active = well fitted curve in the direction sought with a large enough effect; inconclusive = small, poorly fitted or top-dose-only effect, or another doubt; inactive = no such curve, though single readings can be large; an effect the other way counts as inactive or inconclusive.

What was measured:
[1] = COV-362 Cancer Cell Toxicity qHTS against the NCATS CANVASS Library (AID 1347352); also: series mostly up to about 38 µM
Procedure, shortened: (§1)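 Luminescent ATP read-out (CellTiter-Glo, 15min at room temperature) measures survival after cells face an 11-point compound series for 72 hours at 37 degrees C/5% CO2.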

[2] = A2780 Cisplatin Sensitive Ovarian Cancer Cell Toxicity qHTS against the NCATS CANVASS Library (AID 1347353); details: outcome: dose series up to 46.1 µM; also: nearly all actives have a fitted effect of over 60% in size
Procedure, shortened: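 Luminescent ATP content (ATPLite, 10 min at room temperature) served as the read-out after cells had been exposed to compounds for 72 hours at 37 °C. Dosing followed an 11-point concentration series.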

[3] = UWB1.289-WTBRCA1 Cancer Cell Toxicity qHTS against the NCATS CANVASS Library (AID 1347354); details: outcome: dose series up to 38.3 µM
Procedure, shortened: as §1

[4] = HEK-293 Cancer Cell Toxicity qHTS against the NCATS CANVASS Library (AID 1347355); also: series mostly up to about 46 µM; nearly all actives have a fitted effect of over 65% in size
Procedure, shortened: as §1

[5] = HPAF-II 24hr Apoptosis Induction qHTS against the NCATS CANVASS Library (AID 1347356)
Excerpt: Natural products and their derivatives continue to be wellsprings of nascent therapeutic potential. However, many laboratories have limited resources for biological evaluation, leaving their previously isolated or synthesized compounds largely or completely untested. To address this issue, the Canvass library of natural products was assembled (https://tripod.nih.gov/canvass), in collaboration with academic and industry researchers, for quantitative high-throughput screening (qHTS) across a diverse set of cell-based and biochemical assays. The pure (>85% purity by liquid chromatography/mass spectrometry [LC/MS]) Canvass library of 346 natural products were submitted by 45 academic laboratories and companies around the world. We collected pure natural products to circumvent deconvolution and structure elucidation due to time and resource limitations. The library was formatted into 1536-well plates and evaluated in 50 qHTS (in an 11-pnt concentration series) bioassays with broad scope of disease-relevant mechanisms. The resulting data set from 50 different assays was then systematically analyzed to identify overall trends and specific natural products with interesting biological activities. Reported herein are the results of each individual qHTS and their corresponding assay protocol. The Caspase-Glo (R) (Promega) is a homogeneous, luminescent assay that measures caspase activity. The detection substrate contains tetrapeptide sequence DEVD in an "add-mix-measure" format. The reagent generates a luminescent signal produced by a thermostable luciferase. The luminescence is proportional to the amount of caspase activity in the assay reaction. National Center for Advancing Translational Sciences (NCATS), Rockville, MD National Institute of Health (NIH), Bethesda, Maryland
Cancer Cell Apoptosis Assay 1. […] Luminescence signal was acquired via the ViewLux plate reader (PerkinElmer) using a clear filter, 20 second exposure and 2x binning settings.

[6] = HEK293 18hr Apoptosis Induction qHTS against the NCATS CANVASS Library (AID 1347357)
Procedure, shortened: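 Cells seeded at 500/well in DMEM + 10% FBS. Compounds pinned, 11 concentrations. 18 h, 37 degrees C/5% CO2. Caspase-Glo 3/7 added, 15 min RT dark, luminescence read.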

[7] = HPAF-II 12hr Apoptosis Induction qHTS against the NCATS CANVASS Library (AID 1347358)
Procedure, shortened: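 500 HPAF-II cells/well; cmpds 11-pt; 12 hr, 37 degrees C/5% CO2; Caspase-Glo 3/7 added, 15 min RT dark; luminescence read. Doxorubicin titration as control.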

[8] = HEK293 24hr Apoptosis Induction qHTS against the NCATS CANVASS Library (AID 1347359)
Procedure, shortened: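 Caspase-3/7 activation measured as luminescence from the DEVD-based Caspase-Glo reagent, 15 min at room temperature, following 24-hour compound treatment of HEK293 cells.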

[9] = HPAF-II 18hr Apoptosis Induction qHTS against the NCATS CANVASS Library (AID 1347360)
Procedure, shortened: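 Seed HPAF-II cells at 500/well in DMEM + 10% FBS, pin-transfer compounds, incubate 18 hours at 37 degrees C/5% CO2, add Caspase-Glo 3/7 reagent, wait 15 min, read luminescence.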

[10] = HEK293 12hr Apoptosis Induction qHTS against the NCATS CANVASS Library (AID 1347361)
Procedure, shortened: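 Cells are seeded, dosed with an 11-point compound series and incubated 12 hours. Caspase-3/7 activity is detected by luminescent DEVD-substrate reagent after 15 minutes at room temperature.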

Measured: outcome

O=c1cc(-c2ccccc2)oc2cc(O)c(O)c(O)c12
inactive: all assays above

O=C(O)C(O)Cc1ccc(O)c(O)c1 (centres undefined)
not listed: [4]
inactive: all other assays above

COC(=O)[C@@H]1[C@H]2C[C@H]3c4[nH]c5ccccc5c4CCN3C[C@@H]2CC[C@@H]1O
inactive: all assays above
